Type in all cases: functional
Experiment [1] addresses Solute carrier family 2, facilitated glucose transporter member 1 (Homo sapiens) (UniProt P11166). Description: ST_JUDE_LEISH: Cytotoxicity at 2uM final concentration against transgenic Leishmania Mexicana promastigotes LmGLUT1 that are glucose transport deficient and complemented with the human glucose transporter GLUT1. Activity is measured by DNA content using SYBR green in vitro.

Experiment [2] concerns the target Hexose transporter 1 (Plasmodium falciparum) (UniProt O97467). As to the kind of experiment: ST_JUDE_LEISH: Cytotoxicity at 2uM final concentration against transgenic Leishmania Mexicana promastigotes LmPfHT that are glucose transport deficient and complemented with the Plasmodium falciparum hexose transporter. Activity is measured by DNA content using SYBR green in vitro.

Experiment [3] concerns the target Glucose transporter (Leishmania mexicana) (UniProt O61059). Description: ST_JUDE_LEISH: Cytotoxicity at 2uM final concentration against transgenic Leishmania Mexicana promastigotes LmGT2 that are glucose transport deficient and complemented with the L. Mexicana glucose transporter 2. Activity is measured by DNA content using SYBR green in vitro.

Sequence of Solute carrier family 2, facilitated glucose transporter member 1 (Homo sapiens) (P11166 whole entry): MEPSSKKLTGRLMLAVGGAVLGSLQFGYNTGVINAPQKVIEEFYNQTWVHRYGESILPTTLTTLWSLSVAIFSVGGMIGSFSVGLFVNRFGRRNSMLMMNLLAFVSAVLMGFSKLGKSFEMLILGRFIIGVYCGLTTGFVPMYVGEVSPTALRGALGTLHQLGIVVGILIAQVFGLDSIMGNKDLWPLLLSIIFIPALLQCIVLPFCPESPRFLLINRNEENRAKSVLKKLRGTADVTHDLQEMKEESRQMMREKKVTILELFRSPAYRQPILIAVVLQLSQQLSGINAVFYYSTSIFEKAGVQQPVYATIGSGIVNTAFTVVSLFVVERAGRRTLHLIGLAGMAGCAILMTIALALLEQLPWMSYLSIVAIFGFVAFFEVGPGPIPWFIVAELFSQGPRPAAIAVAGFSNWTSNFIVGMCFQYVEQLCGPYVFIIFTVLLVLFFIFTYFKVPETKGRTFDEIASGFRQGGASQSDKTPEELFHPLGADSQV

Take `CC(Oc1c(C2CCN(CCCCNC(=O)c3ccc(-c4ccc(Cl)cc4)cc3)CC2)ccc2c1CCCC2)C(N)=O` (stereo not drawn): the figures for the inhibition in experiment [1], in experiment [2] and in experiment [3] were -0.63%, -0.36% and -0.27%, respectively.

For `Cc1ncc([N+](=O)[O-])n1CCOC(=O)NC(NCC1COc2ccccc2O1)C(Cl)(Cl)Cl` (stereo not drawn), the inhibition in experiment [1] is 2.63%; in experiment [2], 2.63%; in experiment [3] it was 2.19%.

For the compound `O=c1cc(NCCCNCc2ccc(Cl)c(Cl)c2)[nH]c2cc(F)cc(F)c12`, the inhibition in experiment [1] came out at 3.21%; in experiment [2], 2.15%; in experiment [3], 3.08%.

Take `COc1cc2c(cc1C(F)(F)F)N(C(=O)Nc1cc(OC(F)(F)F)cc(-c3cccnc3)c1)CC2`: the inhibition in experiment [1] was -0.39%; in experiment [2] it was 1.79%; in experiment [3] it was -0.44%.

`COc1ccc2nccc([C@@H](O)CN3C4CCC3CC(NCc3ccc5c(n3)NC(=O)CS5)C4)c2n1` (stereo partly drawn): the inhibition is 1.63% in experiment [1], 1.76% in experiment [2] and -2.06% in experiment [3].

As to `CC(C)CNCc1cccc(-c2ccc(CNC3CCN(Cc4ccccc4)CC3)cc2)c1`, the inhibition in experiment [1] is 6.62%; in experiment [2], 7.43%; in experiment [3] it was 4.78%.

Turning to `Cc1cc2nc(-c3ccc(SCC(=O)Nc4ccc5c(c4)OCCO5)nc3)[nH]c2cc1C`, the inhibition in experiment [1] is 0.8%; in experiment [2] it was -0.74%; in experiment [3], -4.17%.

In the case of `CC(CN(C)C)C(=O)Nc1cccc(-c2ccc(-c3nc4ccccc4[nH]3)s2)c1` (stereo not drawn), the inhibition in experiment [1] was found to be 9.63%; in experiment [2] it was 9.45%; in experiment [3] it was 3.78%.

In the case of `N#Cc1ccnc(-c2ccc(CNC3CCN(CC4Cn5c(=O)ccc6ccc(F)c4c65)CC3)cc2)c1` (stereo not drawn), the results for the inhibition in experiment [1], in experiment [2] and in experiment [3] were 9.83%, 8.44% and 4.88%, respectively.

`CC(C)COc1ccc(Cl)cc1Cc1nc(-c2nc3ccc(CN4CCCCC4)cc3[nH]2)co1`: the inhibition in experiment [1] worked out at 4.83%; in experiment [2] it was 3.69%; in experiment [3], 2.91%.

As for `COCCN(C(=O)Cc1cccs1)C(C(=O)NCc1ccc(OC)cc1)c1ccc(C(C)C)cc1` (stereo not drawn), the inhibition was 2.96% in experiment [1], -3.02% in experiment [2] and -0.76% in experiment [3].

On to `CCCCCNC(=N)c1ccc(OCCCCCOc2ccc(C(=N)NCCCCC)cc2)cc1`, for which the inhibition in experiment [1] came to 19.6%; in experiment [2], 25.9%; in experiment [3], 5.15%.

Turning to `CSc1ccc2nccc(Nc3ccc(Oc4ccccc4)cc3)c2c1`, the inhibition came out at 5.73% in experiment [1], 6.24% in experiment [2] and 1.56% in experiment [3].

For `CCC1N=C(N)N=C(N)N1OCc1ccc(Cl)c(Cl)c1` (stereo not drawn), the inhibition in experiment [1] is -0.58%; in experiment [2], 0.09%; in experiment [3], -0.8%.

In the case of `Cc1cccc2nc(-c3cccc(-c4ccc(NC(=O)Nc5ccc(F)c(F)c5F)cc4)c3)[nH]c12`, the figures for the inhibition in experiment [1], in experiment [2] and in experiment [3] were 1.49%, 1.47% and 3.22%, respectively.

`COc1ccc(CNC2CCN(C)CC2)cc1-c1ccc(S(=O)(=O)NCc2ccccc2)c(C)c1`: the inhibition in experiment [1] was determined as 7.68%; in experiment [2], 8.41%; in experiment [3], 7.94%.

In the case of `CN(Cc1ccc(-c2ccc(C(F)(F)F)cc2)cc1)C(=O)Cn1c(CCc2cccc(F)c2F)nc(=O)c2ccc(N3CCN(CCN4CCCCC4)CC3)nc21`, the inhibition stood at 7.76% in experiment [1], 7.16% in experiment [2] and 3.71% in experiment [3].

Regarding `COc1ccc2nccc([C@@H](O)CN3CCC(NC(=O)c4ccc(OC)c(N)c4)CC3)c2c1`, the values for the inhibition in experiment [1], in experiment [2] and in experiment [3] were 14.9%, 16.7% and 11.5%, respectively.

Take `CN(C)c1ccc(CN2CCC(NC(=O)c3ccc(-c4ccccc4Cl)s3)CC2)cc1`: the inhibition is 2.51% in experiment [1], 1.07% in experiment [2] and 1.76% in experiment [3].

For the compound `O=C(NCCCCN1CCC(c2ccc3c(c2OCC2CC2)CCCC3)CC1)c1ccc(NC(=O)c2ccc(Cl)cc2)cc1`, the values for the inhibition in experiment [1], in experiment [2] and in experiment [3] were 7.74%, 6.44% and 8.96%, respectively.

As to `Cc1cccc2nc(-c3cccc(-c4ccc(CNCc5ccccc5)cc4)c3)[nH]c12`, the inhibition in experiment [1] was found to be 5.37%; in experiment [2], 3.63%; in experiment [3], 1.78%.

As to `COc1ccc2nccc([C@@H](O)CN3CCC(NC(=O)/C=C/c4ccc(Cl)c(C(F)(F)F)c4)CC3)c2c1`, the inhibition was 5% in experiment [1], 4.74% in experiment [2] and -1.23% in experiment [3].

`CN1CCN(CCCNc2ncc3c(-c4ccc(NC(=O)Nc5cc(C(F)(F)F)ccc5F)c(F)c4)nn(C)c3n2)CC1`: the inhibition in experiment [1] was -0.98%; in experiment [2], -3.33%; in experiment [3], 7.86%.

Take `CC(=O)Nc1nc(N)c2c(ccc3c2ccn3CC(C)C)n1`: the inhibition was -2.54% in experiment [1], -0.46% in experiment [2] and -0.95% in experiment [3].

For the compound `CC(C)Oc1cc2c(cc1NS(=O)(=O)c1ccc(-c3cccs3)cc1)CCN(C)CC2`, the inhibition in experiment [1] turned out to be 5.11%; in experiment [2] it was 2.07%; in experiment [3], 1.94%.

As to `CN(C)c1ccc(C=CC(=O)NC(=O)c2ccccc2O)cc1`, the inhibition in experiment [1] worked out at 3.19%; in experiment [2], 2.19%; in experiment [3], 1.56%.

For `COc1cc(CNCCCNc2nc(=O)c3sccc3[nH]2)c2[nH]cc(Cl)c2c1`, the inhibition is 92.7% in experiment [1], 96.7% in experiment [2] and 87.6% in experiment [3].

In the case of `CC(C)COc1ccc2ccccc2c1CNCCCCCCNCc1c(OCC(C)C)ccc2ccccc12`, the inhibition amounted to 86.6% in experiment [1], 88.5% in experiment [2] and 27.7% in experiment [3].

For the compound `CC(C)CCNC(=N)Nc1ccc(OCCCCCOc2ccc(NC(=N)NCCC(C)C)cc2)cc1`, the inhibition was 6.46% in experiment [1], 3.87% in experiment [2] and -1.73% in experiment [3].

For the compound `CN(Cc1cccc(F)c1)C1CCN(c2cc(NC(=O)c3ccc(F)cc3)ccn2)CC1`, the inhibition came to 6.99% in experiment [1], 6.01% in experiment [2] and 6.94% in experiment [3].

As for `COc1cc2nc(-c3ccccc3)nc(N3CCN(C(=O)c4ccco4)CC3)c2cc1OC`, the inhibition in experiment [1] is 13.7%; in experiment [2], 8.22%; in experiment [3], 7.06%.

Turning to `COc1ccc(NC(=O)Nc2nc(-c3ccc(Cl)c(C)c3)cs2)cc1N1CCN(C)CC1`, the figures for the inhibition in experiment [1], in experiment [2] and in experiment [3] were 0.68%, 3.54% and 2.63%, respectively.

Turning to `COc1ccc(CNCc2ccccc2)cc1-c1ccc(S(=O)(=O)NCCN2CCCC2)s1`, the inhibition in experiment [1] is 1.43%; in experiment [2], 2.19%; in experiment [3], 4.5%.

For the compound `CCC(C)(C)C1CCc2[nH]c3ccccc3c(=O)c2C1` (stereo not drawn), the inhibition turned out to be 9.6% in experiment [1], 26.9% in experiment [2] and 6.59% in experiment [3].

Consider `Nc1ccc(-c2nc3c(ccc4ccccc43)[nH]2)cc1`, for which the inhibition in experiment [1] worked out at 2.25%; in experiment [2] it was 1.85%; in experiment [3], 0.2%.

As to `CNCCCNc1ccnc2cc(Cl)ccc12`, the inhibition in experiment [1] was 3.07%; in experiment [2], 4.53%; in experiment [3] it was 5.03%.

For the compound `CN(C)CCOc1cc(O)c2c(c1)OC(C)(C)C=C2c1cccs1`, the inhibition in experiment [1] is -0.97%; in experiment [2] it was -1.11%; in experiment [3], -0.34%.

For `CC(C)(C)c1ccc(OCC(=O)NC2CCN(c3ccnc4cc(Cl)ccc34)C2)cc1` (stereo not drawn), the inhibition was 0.64% in experiment [1], 0.05% in experiment [2] and -1.09% in experiment [3].

Turning to `O=C(Cc1ccc[n+]([O-])c1)Nc1ccc(-c2cccc(-c3nc4cc(C(F)(F)F)ccc4[nH]3)c2)cc1`, the inhibition in experiment [1] was 1.49%; in experiment [2], 1.61%; in experiment [3], -0.42%.

On to `COc1cccc(CC(=O)N2CCC(n3c(C)nc4ccc(C)cc43)CC2)c1`, for which the inhibition in experiment [1] worked out at 1.58%; in experiment [2] it was 1.46%; in experiment [3], 1.1%.

As to `COc1cccc(CN2Cc3ccccc3OC3(CCN(Cc4c[nH]c5cnccc45)CC3)C2)c1`, the values for the inhibition in experiment [1], in experiment [2] and in experiment [3] were -0.87%, -0.52% and 0.59%, respectively.

`Cc1cc(C2CCN(CCCCNC(=O)c3ccc(NC(=O)c4ccc(Cl)cc4)cc3)CC2)c(C)cc1OCc1cccnc1`: the results for the inhibition in experiment [1], in experiment [2] and in experiment [3] were 0.04%, -0.98% and -0.82%, respectively.

In the case of `CCc1c(CCNCCCCCCNCCc2ccc(OC)c(OC)c2CC)ccc(OC)c1OC`, the inhibition in experiment [1] is 8.52%; in experiment [2], 7.29%; in experiment [3], 6.3%.

As for `Cc1cccc(-n2c(Nc3ccc(C)c(Cl)c3)nc3ccc(S(=O)(=O)NC(C)C(C)C)cc32)c1` (stereo not drawn), the inhibition is 2.71% in experiment [1], 1.5% in experiment [2] and -0.08% in experiment [3].

In the case of `N#Cc1c(N2CCCCCC2)nc(N)c2c(N)nc3c(c12)CC(=O)N3c1ccc(F)cc1`, the inhibition in experiment [1] is 2.61%; in experiment [2], 1.65%; in experiment [3], 2.89%.

With `Nc1nc(N)c2c(ccc3c2cnn3Cc2cccnc2)n1`, the inhibition in experiment [1] stood at 39.8%; in experiment [2], 51.2%; in experiment [3], 38.1%.

Broadly, the inhibition is the drop in the measured response relative to a control, in per cent.
